Reference: PubChem BioAssay (NCATS)
Inconclusive results are not listed. Activity calls are given as the source filed them. Unless noted, the call rests on the fitted dose curve; in most records, active means well fitted curve in the direction sought with a large enough effect; inconclusive means small, poorly fitted or top-dose-only effect, or another doubt; inactive means no such curve, though single readings can be large; an effect the other way counts as inactive or inconclusive.

Columns and labels:
[1] = qHTS to identify inhibitors of the type 1 interferon - major histocompatibility complex class I in skeletal muscle: primary screen against the NCATS Pharmaceutical Collection (AID 1347407); conditions: human skeletal muscle cells, IFN-b-induced MHC-I HiBiT luminescence, 24 h; series mostly up to 45.9 µM;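 further: luminescence of HiBiT knocked into endogenous HLA-B as interferon-induced MHC class I level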; further: potency means the concentration at half of the fitted maximal effect
How it was run: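 HLA-B HiBiT myoblasts, dexamethasone-free growth medium + 4 ng/ml IFN-b; compounds pinned 1 h after seeding, […] from 46 uM; 24 h, 37 C, 5% CO2; lytic HiBiT detection, 10 min RT, luminescence.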

[2] = molecular target: Protein phosphatase 1D (Homo sapiens) (UniProt O15297); assay: RapidFire Mass Spectrometry qHTS Assay for Modulators of WT P53-Induced Phosphatase 1 (WIP1) (AID 1347424); conditions: WIP1 dephosphorylation of phosphopeptide, RapidFire MS; series mostly up to 63 µM;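 further: amount of dephosphorylated VEPPL-S-QETFS peptide product formed by WIP1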; further: potency means the concentration at half of the fitted maximal effect
How it was run: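 10 nM WIP1 + cpd, 1 h RT; + 2 uM VEPPL-pS-QETFS, 5 min RT; stop 0.5% formic acid; labelled product standard 1 uM; RapidFire MS. Buffer 50 mM Tris pH 7.5, 30 mM MgCl2, 1 mM TCEP.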

[3] = molecular target: Protein phosphatase 1D (Homo sapiens) (UniProt O15297); assay: Rhodamine-PBP qHTS Assay for Modulators of WT P53-Induced Phosphatase 1 (WIP1) (AID 1347425); conditions: recombinant WIP1, Rhodamine-PBP phosphate fluorescence, real-time; series mostly up to 57.5 µM; further: % of control where 0% means no effect
How it was run: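 The read-out is the change in Rhodamine-PBP fluorescence (f1 - f0, ex 525/em 598 nm) as Pi is released, read each minute for 11 min. Final reaction: 5 nM WIP1, 10 uM phosphopeptide VEPPL-pS-QETFS, 10 uM Rh-PBP, 50 mM Tris-HCl pH 7.5, 30 mM MgCl2. Compound was preincubated with enzyme for 1 hour at room temperature.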

[4] = molecular target: Calcium and integrin-binding protein 1 (Homo sapiens) (UniProt Q99828); assay: Primary qHTS for Identification of Calcium Integrin Binding Protein 1 (CIB1) Competitor (AID 1508620); conditions: CIB1-GST / FITC-alphaIIb peptide fluorescence polarization; series mostly up to 114 µM;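 further: GST tagged CIB1 binding a fluorescein labelled alphaIIb integrin peptide tracer; top concentration of the series differs between compounds; on the % scale 0 is the no-effect control and ±100 the full control effect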
How it was run: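 CIB1-GST (1 uM final) and compound incubated 15 min at room temperature before adding FITC-alphaIIb peptide tracer (100 nM final). Competition for binding read by fluorescence polarization (ex 480, em 540) after another 15 min at room temperature.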

[5] = Primary qHTS for inhibitors of La Crosse Virus (LACV) - induced cell death in SH-SY5Y cells (AID 1508616); conditions: SH-SY5Y LACV cytopathicity rescue, ATP luminescence, 6 d; series mostly up to 9.63 µM;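 further: top concentration of the series differs between compounds; 0% = infected DMSO wells and 100% = uninfected DMSO wells; higher means more rescue of cells from virus-induced death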
How it was run: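 SH-SY5Y cells (6000/well) plated 24 h, then given compounds by pin transfer and LACV at 0.01 MOI for 6 days at 37C. Viability measured by ATPLite luminescence, normalized to infected DMSO and uninfected DMSO.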

[6] = A High-Content qHTS Against Drug Library for the Identification of Small Molecules that Inhibit DYT1 Early Onset Primary Dystonia-Associated Cell Pathology (AID 1645839; calls by dose curve; further: potency means the concentration at half of the fitted maximal effect); conditions: HEK293 Flp-In EGFP-delE TorsinA, punctate imaging, 48 h; series mostly up to 46.1 µM
How it was run: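 In this high-content image screen, delE TorsinA mislocalization in inducible Flp-In 293 cells is scored as %pathology, with cell count serving as the counterscreen. Compound exposure lasts 48 h under tetracycline induction in reduced-serum medium.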

[7] = Primary qHTS for small molecule stabilizers of the endoplasmic reticulum resident proteome: Secreted ER Calcium Modulated Protein (SERCaMP) assay (AID 1508630); conditions: SH-SY5Y GLuc-SERCaMP (Gaussia luciferase released on ER calcium loss) secretion, thapsigargin, luminescence; series mostly up to 38.4 µM; further: on the % scale 0 is the no-effect control and ±100 the full control effect
How it was run: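 GLuc-SERCaMP-expressing SH-SY5Y cells, pretreated 16 h with compound, are challenged with thapsigargin to empty ER calcium stores; after 4 h, coelenterazine is added directly to the medium and luminescence is imaged.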

[8] = molecular target: Calcium and integrin-binding protein 1 (Homo sapiens) (UniProt Q99828); assay: Confirmatory qHTS for Identification of Calcium Integrin Binding Protein 1 (CIB1) Competitor (AID 1508617); conditions: CIB1 binding competition assay, biochemical qHTS; further: potency means the concentration at half of the fitted maximal effect; nearly all actives have a fitted effect of over 65% in size
How it was run: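 Compounds at up to 114 uM final met 1 uM GST-tagged CIB1 for 15 min at room temperature (HEPES pH 7.4, 5 mM CaCl2). FITC-labelled alphaIIb peptide, 100 nM, added; polarization read after 15 min more.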

Chain of Calcium and integrin-binding protein 1 (Homo sapiens) (Q99828 whole entry, looked up): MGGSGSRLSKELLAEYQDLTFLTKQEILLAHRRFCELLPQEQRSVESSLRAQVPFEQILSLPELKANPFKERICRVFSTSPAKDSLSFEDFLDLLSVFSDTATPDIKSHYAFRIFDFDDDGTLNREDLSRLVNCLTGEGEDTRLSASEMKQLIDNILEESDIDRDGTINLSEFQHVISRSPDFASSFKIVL
Chain of Protein phosphatase 1D (Homo sapiens) (O15297 whole entry, looked up): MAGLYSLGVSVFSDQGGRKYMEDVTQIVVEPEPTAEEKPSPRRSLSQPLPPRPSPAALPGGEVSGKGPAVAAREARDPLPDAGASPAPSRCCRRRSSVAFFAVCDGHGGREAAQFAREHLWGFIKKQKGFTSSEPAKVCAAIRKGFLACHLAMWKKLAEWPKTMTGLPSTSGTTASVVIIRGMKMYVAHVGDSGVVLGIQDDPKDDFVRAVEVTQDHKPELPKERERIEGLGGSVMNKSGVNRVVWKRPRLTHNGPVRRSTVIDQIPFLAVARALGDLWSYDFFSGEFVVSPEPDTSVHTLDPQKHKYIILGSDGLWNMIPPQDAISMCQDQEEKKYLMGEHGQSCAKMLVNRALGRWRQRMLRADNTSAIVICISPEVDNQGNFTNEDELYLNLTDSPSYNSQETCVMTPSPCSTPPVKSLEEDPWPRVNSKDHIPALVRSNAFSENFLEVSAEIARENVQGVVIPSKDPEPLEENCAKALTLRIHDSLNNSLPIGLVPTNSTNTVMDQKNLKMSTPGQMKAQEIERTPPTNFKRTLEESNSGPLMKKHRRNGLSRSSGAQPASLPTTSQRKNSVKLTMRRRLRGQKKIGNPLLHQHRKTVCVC

COC(=O)c1nc(Cl)c(Cl)nc1N
inactive: Potency [2] | outcome [3] | Potency [4]
active: Potency [1] 10.5 µM

Clc1ccccc1-c1nc(-c2ccncc2)no1
inactive: Potency [1] | Potency [2] | outcome [3] | Potency [5] | Potency [4] | Potency [6]

C#C[C@]1(O)CC[C@H]2[C@@H]3CCc4cc(O)ccc4[C@H]3CC[C@@]21C
inactive: Potency [1] | Potency [2] | outcome [3] | Potency [4] | Potency [7]

CCCCCCCCCCCC(=O)[O][Sn]([CH2]CCC)([CH2]CCC)[O]C(=O)CCCCCCCCCCC
inactive: Potency [1] | Potency [2] | Potency [5] | Potency [4] | Potency [6]

Nc1ccc(O)c([N+](=O)[O-])c1
inactive: Potency [1] | Potency [5] | Potency [6]
active: Potency [2] 35.5 µM | Potency [8] 50.1 µM

O=Cc1ccc(O)c(O)c1O
inactive: Potency [1] | Potency [5] | Potency [6]

CC1(C)S[C@@H]2[C@H](NC(=O)[C@H](N)c3ccccc3)C(=O)N2[C@H]1C(=O)O
inactive: Potency [1] | Potency [2] | outcome [3] | Potency [5] | Potency [6]

Nc1ccc(O)c(C(=O)O)c1
inactive: Potency [1] | Potency [5] | Potency [7] | Potency [6]
active: Potency [2] 17.8 µM

CN(C)[C@@H]1C(=O)C(C(=O)NCN2CCCC2)=C(O)[C@@]2(O)C(=O)C3=C(O)c4c(O)cccc4[C@@](C)(O)C3C[C@@H]12 (stereo not given in full)
inactive: Potency [1] | outcome [3] | Potency [5] | Potency [6]

O=C1CN(/N=C/c2ccc([N+](=O)[O-])o2)C(=O)N1
inactive: Potency [1] | Potency [2] | outcome [3] | Potency [5] | Potency [4] | Potency [6]

CCCCCCCCCCCCCCCC(=O)OC(C)C
inactive: Potency [1] | Potency [2] | outcome [3] | Potency [5] | Potency [4] | Potency [6]

Cc1cc(O)c2ccccc2c1O
inactive: Potency [1] | outcome [3] | Potency [5] | Potency [4] | Potency [7]

Cc1c(C(=O)O)c(O)cc2c1C(=O)c1c(O)c([C@@H]3O[C@H](CO)[C@@H](O)[C@H](O)[C@H]3O)c(O)c(O)c1C2=O
inactive: Potency [1] | Potency [2] | outcome [3] | Potency [5] | Potency [4] | Potency [6]

Cc1ccc(C(=O)c2ccc(CC(=O)O)n2C)cc1
inactive: Potency [1] | Potency [2] | outcome [3] | Potency [5] | Potency [4] | Potency [6]

Oc1c(Br)cc(Br)c2cccnc12
inactive: Potency [1] | Potency [2] | outcome [3] | Potency [7]
active: Potency [6] 5.62 µM

c1ccc2sc(SSc3nc4ccccc4s3)nc2c1
inactive: Potency [1] | Potency [2] | outcome [3] | activity change [5] 7.43% [at 1.78 µM] | Potency [4] | Potency [6]

COc1ccc(-c2cc(=S)ss2)cc1
inactive: Potency [1] | Potency [2] | Potency [5] | Potency [4] | Potency [7] | Potency [6]

Nc1nc2ccc([N+](=O)[O-])cc2s1
inactive: Potency [1] | Potency [2] | Potency [5] | Potency [4] | Potency [6]

C=CCCCCCCCCC(=O)O
inactive: Potency [1] | Potency [2] | outcome [3] | Potency [5] | Potency [4] | Potency [6]

CC(=O)c1ccc(OCC(=O)N2CCCCC2)cc1
inactive: Potency [1] | Potency [2] | outcome [3] | Potency [5] | Potency [4] | Potency [6]
